Screen size: about 320,000 compounds; about 2,100 (0.66%) were called active. Roughly 53% stayed inconclusive and do not appear here. The sample holds actives, similar compounds and a random draw of the others, so the mix is not that of the screen. Calls follow the shape of the dose curve; as a rule, active = well fitted inhibition curve with a large enough effect in the signal ratio, with a control signal flat (not every such curve was filed as active); inconclusive = small, poorly fitted or top-dose-only effect, or effect the other way, or a change in a side signal; inactive = flat fitted curve, though single readings scatter; the % refers to the signal ratio.

We go through 91 molecules from PubChem BioAssay AID2685 (National Center for Advancing Translational Sciences (NCATS), 2010).
Potency is read from the fitted curve at half-maximal effect.

The test in a line: qHTS Assay for Lipid Storage Modulators in Drosophila S3 Cells.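 As to cell number change: cells counted by Cell Tracker Red CMTPX staining in the red channel.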 As to lipid storage change, negative = inhibition: % is scaled to controls: 0 for no effect and ±100 for the full control effect. The following applies: BODIPY lipid droplet fluorescence, 18-24 h, cells fed with added oleic acid; cell number change: measured here: cell count max response; series mostly up to 46.1 µM. In a few lines: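 Drosophila S3 cells loaded with oleic acid (400 uM, as added) and compounds at several concentrations; lipid droplets imaged by 488-nm laser-scanning cytometry, 500–530 nm intensity and object ratio to cell channel. Percent activity normalized to 20 uM Triacsin C.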
(Quantitative high-throughput screening tests each substance at several concentrations.)
Consider `CC(=O)Nc1ccc(S(=O)(=O)n2cnc3ccccc32)cc1`, for which the Potency result is “inactive” and the cell number change is 13.3%. In the same order, the values of `O=C1/C(=C/c2ccccc2)SC(=S)N1CC(=O)N1CCCCC1c1cccnc1` (centres undefined) are “inactive” and 6.85%. In the same order, the values of `O=C(CN1CCN(S(=O)(=O)N2CCOCC2)CC1)Nc1cc(Cl)cc(Cl)c1` are “inactive” and 10%. The corresponding values for `N#CC1=C(Nc2ccccc2)SC=C(c2ccc(Cl)c(Cl)c2)N=C1N1CCOCC1` are “inactive” and -15.3%.

As for `COc1ccc(NC(=O)C2CC(c3ccccc3O)=NO2)cc1OC` (centres undefined), the Potency entry was “inactive”. For the molecule `Cc1nn(-c2ccccc2)c(Cl)c1/C=C1/C(=N)N2N=C(C(C)C)SC2=NC1=O`, the Potency entry was “inactive” and the cell number change was 10.8%. The corresponding values for `CCOc1ccc(Cl)cc1S(=O)(=O)N1CCCC1` are “inactive” and 23.3%. In the same order, the values of `COc1ccc(C2C(C(=O)c3ccc(C)o3)=C(O)C(=O)N2Cc2cccnc2)cc1OC` (centres undefined) are 0.13 µM (active) and 1.8%. The corresponding values for `CCOC(=O)c1c(-c2ccc(C)cc2)csc1NC(=O)/C(C#N)=C/c1ccc(O)c(OC)c1` are 23.1 µM (active) and -27.7%. Turning to `CC(=C1C(=O)c2ccccc2C1=O)N1CCN(Cc2ccccc2)CC1`, the Potency entry was “inactive” and the cell number change is 11.8%. Consider `Cc1cccc(NC(=O)C2CCCN2C(=O)NC2CCCCC2)c1` (centres undefined), for which the cell number change is -1.91% and the lipid storage change, negative = inhibition is 9.23% [at 9.22 µM] (inactive).

Take `CN(Cc1ccccc1)c1nnc(N)s1`: the Potency entry was “inactive” and the cell number change stood at -2.39%. In the same order, the values of `Cc1cc(NC(=O)CCC(=O)N(CC(=O)NCC2CCCO2)c2ccc(C)c(C)c2)no1` (centres undefined) are 1.03 µM (active) and -10%. Turning to `Cc1ccc2nc(/C(C#N)=C/c3cn[nH]c3-c3ccc(F)cc3)[nH]c2c1`, the Potency entry is “inactive” and the cell number change was determined as -24.5%. Take `Cc1c(OC(C)C(=O)NCCCN2CCOCC2)ccc2c3c(c(=O)oc12)CCCC3` (centres undefined): the Potency entry is “inactive” and the cell number change was 8.4%. Consider `CC(=O)N1CCc2cc(Br)cc(S(=O)(=O)NCCCN3CCC(C)CC3)c21`, for which the Potency result is “inactive” and the cell number change came out at 6.06%. `Cc1noc(C)c1S(=O)(=O)N1CCCC(C(=O)NCCc2ccc(Cl)cc2)C1` (centres undefined): the Potency result is “inactive”. Turning to `COc1ccc(-c2cc(=O)oc3c(C)c(OCC(=O)N(C)C)ccc23)cc1`, the Potency entry is “inactive”.

With `Cc1ccc(S(=O)(=O)n2nc(OC(=O)c3c(F)cccc3Cl)cc2N)cc1`, the Potency result was “inactive” and the cell number change turned out to be 5.65%. In the same order, the values of `COc1ccccc1NC(=O)Nc1cccc(NC(C)=O)c1` are “inactive” and -3.02%.

With `CC(=O)c1c2c3c(cccc3n(C)c1=O)C(=O)c1ccccc1-2`, the Potency entry is “inactive” and the cell number change is -3.04%.

For the molecule `COc1ccc(S(=O)(=O)N2CCCCC2)cc1NC(=O)CNc1ccc(F)cc1C`, the Potency entry is “inactive” and the cell number change was found to be 11.8%. The corresponding values for `Brc1ccccc1OCCNCc1ccccc1` are “inactive” and 17.2%.

`O=C(CNC(c1ccccc1)c1ccccc1)NCc1ccccc1Cl`: the Potency result was “inactive” and the cell number change was 11.7%. Take `CC(=O)c1ccc(N2CCN(C(=O)Nc3ccc(F)cc3F)CC2)cc1`: the Potency result was “inactive” and the cell number change is 18.2%. The corresponding values for `COC(=O)C(C)Sc1n[nH]c(=S)s1` (centres undefined) are 18.4 µM (active) and 12.5%. Turning to `Cn1c2c(c3ccccc31)CC/C2=N\O`, the Potency result is “inactive” and the cell number change was 17%. In the same order, the values of `COc1ccc(S(=O)(=O)N2CCC(C(=O)NCc3cccc(OC)c3)CC2)cc1` are “inactive” and 29.1%. In the same order, the values of `COc1cccc(-c2cc(C(=O)NCC3CCCO3)c3cc(Br)cc(C)c3n2)c1` (centres undefined) are “inactive” and -7.43%. The corresponding values for `Cc1cnc(-c2nnc(N(C)C(=O)C3CCOC3)s2)cn1` (centres undefined) are 23.1 µM (active) and -7.84%.

Regarding `COc1cccc(NC(=O)COC(=O)CCS(=O)(=O)c2ccc(C)cc2)c1`, the Potency result is “inactive”. For `C[C@H](NC(=O)c1nc[nH]c1C(=O)N(C)Cc1ccccc1)C(=O)OC(C)(C)C`, the Potency is 0.651 µM (active) and the cell number change was 20.3%. Regarding `CC(=O)Nc1ccc(C(=O)/C=C/c2ccco2)cc1`, the Potency entry was “inactive” and the cell number change amounted to -0.499%.

As for `COC(=O)c1ccc(-n2c(C)ccc2-c2ccccc2)cc1`, the Potency entry was “inactive”.

For `CC(=O)c1ccc(NC(=O)CCNC(=O)c2ccccc2Cl)cc1`, the Potency result was “inactive”.

Take `CCCCNC(=O)CC1NCCNC1=O` (centres undefined): the Potency result was “inactive” and the cell number change came to -9.85%. In the same order, the values of `COC(=O)c1ccc(C2C(C(=O)OCC(C)C)=C(C)N=C3SCCC(=O)N32)cc1` (centres undefined) are “inactive” and -2.78%. The corresponding values for `O=C(CCN1CCCCCC1)Nc1cccc(F)c1` are 25.9 µM (active) and -13.4%. The corresponding values for `CCOC(=O)c1c(C)nc(-c2ccccc2)nc1N` are “inactive” and 1.72%.

Regarding `COc1ccc(/C=C2\SC(=S)N(CCC(=O)Nc3cccc(O)c3)C2=O)cc1OC`, the Potency result was “inactive” and the cell number change stood at -7.94%. The corresponding values for `CCOC(=O)c1sc(NC(=O)c2ccoc2C)c(C(N)=O)c1C` are 0.731 µM (active) and -15.9%. As to `Cc1ccc(C(=O)OCC(=O)NCCNC(=O)COC(=O)c2ccc(C)o2)o1`, the cell number change is 26.3% and the outcome was “inactive [at 0.0737 µM]”. Take `Cc1onc(-c2ccccc2)c1C(N)=O`: the Potency entry was “inactive”. In the case of `NC(=O)c1ccc(NC(=O)COC(=O)/C=C/c2ccc3c(c2)OCO3)cc1`, the Potency entry was “inactive” and the cell number change is 9.72%. In the same order, the values of `COc1ccc(C(=O)N/C(=C\c2cn(C)c3ccccc23)C(=O)N2CCN(C)CC2)cc1OC` are “inactive” and 0.763%. Consider `Cn1cccc1CC(=O)N/N=C/c1ccc(Cl)cc1`, for which the Potency result is “inactive” and the cell number change worked out at -7.57%. In the case of `Cn1c2ccc(Br)cc2c2nnc(SCC(=O)O)nc21`, the Potency result was “inactive”.

Turning to `Cc1noc(C)c1COc1ccc(C(=O)O)cc1`, the Potency entry was “inactive” and the cell number change was 4.42%. `C=CCN(c1ccc(C(=O)OC)cc1)S(=O)(=O)c1ccccc1`: the Potency entry is “inactive”. Regarding `O=C1CC2(CCN(C(=O)c3ccc(Br)cc3)CC2)Oc2ccccc21`, the Potency entry is “inactive” and the cell number change was -15.2%.

`O=[N+]([O-])c1ccc2nc(C(O)C(O)c3nc4ccc([N+](=O)[O-])cc4[nH]3)[nH]c2c1` (centres undefined): the Potency result was “inactive” and the cell number change was 22.3%. On to `CC(Cl)C(=O)c1ccc2c(c1)CCN2C(=O)C1CC1` (centres undefined), for which the Potency entry was “inactive” and the cell number change worked out at -1.68%. The corresponding values for `O=C(NCCN1C(=O)S/C(=C\c2cccc(Cl)c2Cl)C1=O)C1=COCCO1` are 11.6 µM (active) and -26.2%.

For the molecule `CC(C)Cc1nnc(NC(=O)C2=COCCO2)s1`, the Potency result was “inactive” and the cell number change is -9.23%. With `O=C(Cn1c(=O)c2cccn2c2ccccc21)NCCc1ccc(Cl)cc1`, the Potency entry is “inactive” and the cell number change is 23.3%. In the same order, the values of `CC(=O)NC12CC3CC(C1)CC(C(=O)Nc1nc4ccc(F)cc4s1)(C3)C2` are “inactive” and -27.9%. The corresponding values for `N#Cc1ccc(-c2ccc(OCC(=O)Nc3cccnc3)cc2)cc1` are 13 µM (active) and -11.3%. Turning to `CC(=O)N1CCc2cc(Br)cc(S(=O)(=O)N3CCCCCC3)c21`, the Potency entry was “inactive” and the cell number change was -5.11%.

Consider `CCC(CC)NC(=O)C1CC(=O)N(CCc2ccc(F)cc2)C1` (centres undefined), for which the Potency result was “inactive”.

As to `CC(C)c1c(C(=O)N/N=C/c2cccnc2)nnn1-c1nonc1N`, the Potency result was “inactive” and the cell number change was -22.2%. The corresponding values for `O=C(CN1C(=O)NC2(CCCC2)C1=O)Nc1ccccc1F` are “inactive” and -18%. With `COC(=O)c1c(NC(=O)c2ccccc2OC)sc(C(=O)N2CCOCC2)c1C`, the Potency result is “inactive” and the cell number change was 4.76%. For the molecule `CCN(CC(=O)NCc1ccc(F)cc1)C(=O)c1ccc(COc2ccccc2)cc1`, the Potency result was “inactive” and the cell number change was 2.25%.

For the molecule `Nc1c(C(=O)c2cccs2)sc2nsc(SCCN3CCCCC3)c12`, the Potency is 13 µM (active) and the cell number change is 11.5%. `Cc1cc(C)cc(C(=O)N2CC(C)OC(C)C2)c1` (centres undefined): the Potency result is “inactive” and the cell number change was 20.2%. The corresponding values for `OCCN(Cc1ccccc1)CC1CC2C=CC1C2` (centres undefined) are 29.1 µM (active) and 0.638%. The corresponding values for `CC(C)C[C@H](NC(=O)NCc1ccc(Cl)cc1)C(=O)O` are 6.51 µM (active) and -1.47%. In the same order, the values of `CCN(CC)CC(=O)Nc1ccc(-c2nc3cc(NC(=O)CN(CC)CC)ccc3o2)cc1` are “inactive” and 0.429%.

For the molecule `CN(c1cccc(NC(=O)CN(c2cccc(Cl)c2)S(=O)(=O)c2ccc(Cl)cc2)c1)S(C)(=O)=O`, the Potency entry was “inactive” and the cell number change amounted to -18.4%. In the same order, the values of `Oc1ccc(/C=N/NC2=NCCCCC2)cc1` are 9.2 µM (active) and 1.27%. For the molecule `Cc1cc(SCC(=O)Nc2ncc(Cl)cc2Cl)nc2ccccc12`, the Potency result was “inactive” and the cell number change was 19.1%. In the same order, the values of `CCOC(=O)Cc1cc(=O)n2[nH]c(C)c(-c3ccc(Cl)cc3)c2n1` are “inactive” and -27.5%. The corresponding values for `O=C(Cn1cc(S(=O)(=O)Cc2ccccc2)c2ccccc21)N1CCOCC1` are “inactive” and 6.54%.

Turning to `CCC(C)NC(=O)[C@H]1N2C(=O)c3ccccc3C2SC1(C)C` (some centres undefined), the Potency result is “inactive” and the cell number change was determined as 25%.

`CCC(C(=O)NCc1ccco1)N(C(=O)CNS(=O)(=O)c1ccccc1)c1ccc(F)cc1` (centres undefined): the Potency entry was “inactive” and the cell number change amounted to -3.04%. `O=C(O)CN1C(=O)CSc2ccccc21`: the Potency result is “inactive” and the cell number change came out at 2.34%. The corresponding values for `O=C(Nc1cccc(NC(=O)c2ccccc2[N+](=O)[O-])n1)c1ccccc1[N+](=O)[O-]` are “inactive” and -14.1%. In the same order, the values of `CC(=O)c1cccc(NC(=O)c2cccc(S(=O)(=O)N3CCOCC3)c2)c1` are “inactive” and 0.952%. In the same order, the values of `CCN(CC)c1ccc(/C=N/n2c(C)cc(C)cc2=O)cc1` are “inactive” and 0.542%. On to `COc1ccc(C(=O)N2CCN(c3ccccc3)CC2)cc1S(=O)(=O)N1CCOCC1`, for which the Potency is 3.26 µM (active) and the cell number change was 0.901%. Consider `O=C(C1CC(=O)N(c2ccccc2)C1)N1CCN(C2=NS(=O)(=O)c3ccccc32)CC1` (centres undefined), for which the Potency result was “inactive”. As for `COc1ccc(Cl)cc1NC(=O)C1CCCN(S(=O)(=O)c2cccc3nonc23)C1` (centres undefined), the Potency result was “inactive” and the cell number change was 8.35%. The corresponding values for `CCN(Cc1ccncc1)C(=O)c1cc(COc2ccc(F)cc2F)on1` are “inactive” and -20.5%. Take `CCOC(=O)C1CCN(C(=O)c2cccc(N3C(=O)NC4CC3(C)Oc3ccc(C)cc34)c2)CC1` (centres undefined): the Potency result is “inactive”. On to `CC(C)c1nc2ccccc2n1CCC(=O)O`, for which the Potency is 16.4 µM (active) and the cell number change was -4.05%.

Take `COC(=O)c1cc(OC)c(OC)cc1NC(=S)NC(=O)c1ccco1`: the Potency is 18.4 µM (active) and the cell number change is -15.6%.

With `CC1Sc2ccc(S(=O)(=O)NCCc3ccc(Cl)cc3)cc2NC1=O` (centres undefined), the Potency entry is “inactive”. `COCCN(C(=O)c1ccccc1)c1nc(-c2ccc(OC)cc2)cs1`: the Potency result was “inactive” and the cell number change stood at -13.2%. The corresponding values for `O=C(O)Cn1cc(C(=S)N2CCOCC2)c2ccccc21` are 23.1 µM (active) and -0.629%. In the same order, the values of `Cc1ccc(/C=C2\SC(=S)N(CCCC(=O)NNC(=O)c3ccccc3O)C2=O)cc1` are “inactive” and 17.7%. In the same order, the values of `Cc1ccccc1C(=O)c1cccn1CC(=O)NCC(C)c1ccccc1` (centres undefined) are “inactive” and -7.34%.
